# KCNQ2 enhance – KCNQ2 (rat) channel potentiation; CHO-K1 KCNQ2, FluxOR thallium flux fluorescence; active compounds read high; B-score at 10 µM; 310,000 tested, 0.54% active; AID 2239;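 active = fluorescence ratio B-score at least 3 SD of library B-scores, with initial fluorescence B-score within 3 of them, cut at about 5.3 in these data; same plate scores as AID 2156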;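 also: B-score of peak minus minimum over baseline fluorescence ratio after K+ and Tl+ stimulus; positive B-score means potentiation of KCNQ2 with more thallium influx and brighter signal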
# Target sequence (O88943 whole entry, looked up): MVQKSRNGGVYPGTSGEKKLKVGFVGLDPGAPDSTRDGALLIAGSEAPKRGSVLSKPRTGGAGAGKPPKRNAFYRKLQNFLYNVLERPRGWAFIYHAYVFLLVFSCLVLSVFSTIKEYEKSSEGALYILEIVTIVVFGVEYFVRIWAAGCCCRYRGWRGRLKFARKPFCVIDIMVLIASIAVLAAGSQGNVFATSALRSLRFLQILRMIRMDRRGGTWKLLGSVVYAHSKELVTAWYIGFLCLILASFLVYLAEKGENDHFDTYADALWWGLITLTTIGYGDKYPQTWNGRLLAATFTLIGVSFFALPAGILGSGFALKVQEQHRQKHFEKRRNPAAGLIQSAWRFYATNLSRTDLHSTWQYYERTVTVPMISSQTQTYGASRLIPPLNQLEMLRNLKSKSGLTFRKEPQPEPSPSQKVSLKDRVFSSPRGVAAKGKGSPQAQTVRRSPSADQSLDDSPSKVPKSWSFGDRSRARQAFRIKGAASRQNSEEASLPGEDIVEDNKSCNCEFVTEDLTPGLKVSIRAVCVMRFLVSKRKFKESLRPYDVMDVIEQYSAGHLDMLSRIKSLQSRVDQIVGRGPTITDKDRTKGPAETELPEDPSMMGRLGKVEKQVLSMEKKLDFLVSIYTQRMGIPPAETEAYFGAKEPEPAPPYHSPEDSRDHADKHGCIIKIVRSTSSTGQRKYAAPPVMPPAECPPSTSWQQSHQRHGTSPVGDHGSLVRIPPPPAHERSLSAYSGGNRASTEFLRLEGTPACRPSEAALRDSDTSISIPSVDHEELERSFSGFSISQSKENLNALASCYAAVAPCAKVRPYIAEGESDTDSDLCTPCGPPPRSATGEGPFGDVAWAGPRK
# KCNQ2 block – KCNQ2 (rat) channel inhibition. 310,000 tested, 1.1% active. O88943. CHO-K1 KCNQ2, FluxOR thallium flux, 20 min; active compounds read low. AID 2156. B-score at 10 µM;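 active = fluorescence ratio B-score at most minus 3 library SDs, with starting brightness B-score within 2 library SDs, cut at about -5.5 in these data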
# KCNQ2 inh conf – rat KCNQ2 channel inhibition, confirmatory screen; 1,000 tested, 57% active; shares compounds with KCNQ2 block; activity change, negative = inhibition, % at 10 µM; KCNQ2-expressing cells, thallium flux; active compounds read low
# KCNQ1 spec – human KCNQ1 activity in KCNQ2 inhibitor specificity screen | shares compounds with KCNQ2 block | KCNQ1-expressing cells, FluxOR thallium flux fluorescence; active compounds read low | activity change, negative = inhibition, % at 10 µM | 1,000 tested, 15% active | AID 493026;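 active = activity change at least 3 SD of negative controls below their mean in both duplicate wells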;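 also: CHO cells stably transfected with KCNQ1 and depolarized by potassium stimulus; peak minus minimum fluorescence over baseline after thallium addition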
# CHO Tl ctr – KCNQ2 inhibitor counter-screen hit in parental CHO cells | shares compounds with KCNQ2 block | AID 493029 | activity change, % at 10 µM | thallium flux counter-screen; active compounds read low | 1,000 tested, 14% active
# KCNQ2 inh confirm – confirmation of rat KCNQ2 potassium channel inhibitors; shares compounds with KCNQ2 block; KCNQ2-expressing cells, automated patch clamp current; calls only at 10 µM; 550 tested, 49% active
# Numbers stand for hits; i = inactive; nt = no result shown; + = active, no number. A selection: hits, their analogues and other compounds. The true share with any hit is near 1.6%. Unless noted, no rule for the calls is given here.
SMILES,KCNQ2 enhance,KCNQ2 block,KCNQ2 inh conf,KCNQ1 spec,CHO Tl ctr,others
O=C(COC(=O)Cc1ccc(Cl)cc1)Nc1ccc(OC(F)F)cc1,nt,i,nt,nt,nt,
O=C(CSc1nc2ccccc2c(=O)n1CC1CCCCC1)N1CCOCC1,nt,i,nt,nt,nt,
CCn1c(=O)c(C(=O)NCc2ccc(OC)cc2)c(O)c2ccccc21,nt,i,nt,nt,nt,
CC(C)OCCCn1c(=O)c2ccccc2n2c(CCC(=O)O)nnc12,i,i,nt,nt,nt,
COc1ccccc1S(=O)(=O)Cc1ccc(C(=O)N2CCN(c3ccccc3)CC2)o1,nt,i,nt,nt,nt,
CCCC1/C(=N/O)CC(c2ccccc2)NC1c1ccccc1 (configuration not stated),nt,i,nt,nt,nt,
Cc1cc(C)c2ccc(NN)nc2c1O,nt,i,nt,nt,nt,
CCn1nc(C(=O)Nc2ccccc2N2CCCC2)c2ccccc2c1=O,i,-8,-38%,i,i,KCNQ2 inh confirm=i
COC(=O)C1=C(C)N(C2CCCCC2)C(=O)/C1=C\c1cccs1,nt,i,nt,nt,nt,
CC(C)(C)n1nnnc1C(c1ccncc1)N1CCCCCC1 (configuration not stated),nt,i,nt,nt,nt,
Cc1nc2ccc([N+](=O)[O-])cc2[nH]1,i,i,nt,nt,nt,
C/C(=N\Nc1nc(N2CCCCCC2)nc(N2CCCCCC2)n1)c1ccccc1,i,-9.2,-28%,i,i,KCNQ2 inh confirm=+
COc1cc(-c2nc(-c3ccccc3)c(-c3cccs3)[nH]2)cc(OC)c1OC,nt,i,nt,nt,nt,
O=C(Nc1ccccn1)c1ccc(S(=O)(=O)N2CCCCCC2)cc1,i,i,nt,nt,nt,
O=C(N/C=C\c1ccccc1)NCc1ccc(Cl)cc1,i,-7.01,i,i,i,
CCOc1cccc(-c2c(C(=O)N/N=C/c3cccs3)nnn2-c2nonc2N)c1,i,i,nt,nt,nt,
COc1ccc(NC(=O)COc2ccc3c(C)cc(=O)oc3c2)cc1S(=O)(=O)N1CCCCC1,i,i,nt,nt,nt,
O=C(c1cc(-c2ccco2)on1)N1CCN(C(c2ccccc2)c2ccccc2)CC1,i,-7.7,-29%,i,i,KCNQ2 inh confirm=i
CCCCNC(=O)N1c2ccccc2CC1C (configuration not stated),nt,i,nt,nt,nt,
CCC1C(=NO)C(CC)C(c2ccccc2)NC1c1ccccc1 (configuration not stated),i,-9.42,-39.0%,i,i,KCNQ2 inh confirm=i
COc1ccc(-n2nc(N)c(C(N)=O)n2)cc1,i,i,nt,nt,nt,
Cc1ccc(S(=O)(=O)NC(=O)COc2ccc([N+](=O)[O-])cc2)cc1,i,i,nt,nt,nt,
COc1cccc(N/C(C)=C/C(=O)c2ccc(Br)cc2)c1,i,-7.6,-41%,-47%,-33%,KCNQ2 inh confirm=i
COCCn1c(-c2ccc(-c3ccc([N+](=O)[O-])cc3Br)o2)nc2c1c(=O)[nH]c(=O)n2CC(C)C,nt,i,nt,nt,nt,
Cc1ccc(NC(=O)C(Nc2cccc(C)c2)c2ccccc2)cc1 (configuration not stated),i,-7.4,-28%,i,i,KCNQ2 inh confirm=i
SMILES,KCNQ2 enhance,KCNQ2 block,KCNQ2 inh conf,KCNQ1 spec,CHO Tl ctr,others
COc1ccccc1OCC(=O)NC1CCCc2ccccc21 (configuration not stated),nt,i,nt,nt,nt,
COc1ccc2oc(C(=O)N3CCN(C(c4ccccc4)c4ccccc4)CC3)c(C)c2c1,i,-10,i,i,i,
O=C(NCCc1cn2ccsc2n1)C1CCCCC1,i,i,nt,nt,nt,
Cc1ccc2c(c1)N(CC(=O)Nc1ncccc1C)C(=O)C(C(C)C)O2 (configuration not stated),nt,i,nt,nt,nt,
O=C(COC(=O)/C=C/c1ccccc1Cl)NC1CCCCCC1,nt,i,nt,nt,nt,
O=c1c2c3c(sc2[nH]c(=S)n1Cc1ccco1)CCC3,i,i,nt,nt,nt,
COc1ccc(-c2cc(C(=O)Nc3ccccc3O)c3ccccc3n2)cc1OC,i,-6.88,i,i,i,
COc1ccc(CCNC(=O)c2cc(-c3ccco3)nc3ccccc23)cc1,i,-8.16,-27.0%,i,i,KCNQ2 inh confirm=+
COc1ccc(C(=O)NNC(=O)Cc2ccc([N+](=O)[O-])cc2)cc1,i,i,nt,nt,nt,
CCOC(=O)N1CCN(CCC(=O)c2ccc(Br)cc2)CC1,i,-7.1,i,i,i,
Cc1ccc2c(c1)N(Cc1ccc3c(c1)OCO3)C(=O)C(C)O2 (configuration not stated),nt,i,nt,nt,nt,
COc1ccccc1CNC(=O)CSC1=NCCS1,i,-6.8,i,i,i,
COc1ccc(OC)c(NC(=O)Nc2cc(C(=O)O)ccc2C)c1,i,i,nt,nt,nt,
CCOC(=O)c1c(=O)n(O)c2ccc(OC)cc2[n+]1[O-],nt,i,nt,nt,nt,
Cc1cccc(/N=C/c2nc(-c3ccccc3Br)oc2O)n1,nt,i,nt,nt,nt,
COc1ccc(CNC(c2ccccc2)c2ccc(Cl)cc2)cc1 (configuration not stated),i,-8.85,i,i,i,

# Bioassay records from PubChem BioAssay.
